Experimental data from the supplement of paper PMC10338343.
± gives the standard deviation.

How the values were obtained:
[1] = test system: MILI (PIWIL2) piRISC loaded with L1MC piRNA (26 nt); assay: pre-steady-state target cleavage rate (min^-1); guide: L1MC piRNA 5'p-UAACUAAAUACUAUGCAAGCUGUAGG; higher = faster piRNA-guided slicing of the target;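 further: 1 nM active piRISC with 0.1 nM target library at 33 °C single turnover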
How it was run: (§1)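 A transcribed, DNA-blocked target RNA library […] was incubated at 33 °C for 0–8 or 0–960 min with 1 nM active affinity-purified piRISC carrying one synthetic guide, in HEPES–potassium acetate buffer with or without 500 nM GTSF1 partner protein. Uncleaved targets were then sequenced and normalised to depth and to weakly complementary targets. Data from three trials were pooled, with k3 capped at 0.0001 min^-1, and a burst-and-steady-state fit yielded the pre-steady-state cleavage rate.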

[2] = test system: EfPiwi piRISC loaded with L1MC piRNA (26 nt); assay: pre-steady-state target cleavage rate (min^-1); auxiliary factor: 500 nM Ephydatia muelleri Gtsf1; guide: L1MC piRNA 5'p-UAACUAAAUACUAUGCAAGCUGUAGG; MIWI and MILI are mouse PIWI proteins and EfPiwi is from a freshwater sponge; tags in brackets are library labels; higher = faster piRNA-guided slicing of the target
How it was run: as §1

[3] = auxiliary factor: 500 nM mouse GTSF1
[4] = auxiliary factor: none (no GTSF1)

Sequence | pre-steady-state target cleavage rate [1, 3] | pre-steady-state target cleavage rate [1, 4] | pre-steady-state target cleavage rate [2]
UCCUGGUUCAGCUUGCAAAGUAUUUAGUUA | 0.137 ± 0.018 | 0.0176 ± 0.0038 | 0.0681 ± 0.019
UCCUGGAUCAGCUUGCAUAGUAUUUAGUUG [g2:g22:cont:t1G] | 0.285 ± 0.018 | 0.00983 ± 0.0019 | 0.0209 ± 0.0054
UCCUGGUACAGCAUGCAUAGUAUUUAGUUA | 0.268 ± 0.02 | 0.0158 ± 0.004 | 0.0111 ± 0.0041
UCCUGCUACAGCUUGCAAAGUAUUUUGUUA | 0.139 ± 0.026 | 0.00325 ± 0.0025 | 0.00625 ± 0.0028
UCCUCCUACAGCUUGCAAAGUUUUUAGUUA | 0.0169 ± 0.0064 | 0.00334 ± 0.0023 | 0.00281 ± 0.0022
UCCUGGUCACAGCUUGCAUAGUAUUUAGUUA | 0.239 ± 0.018 | 0.0126 ± 0.0051 | 0.00857 ± 0.0072
UCCUGGAUCAGCUUGCAUAGUUUUAAGUUA | 0.0366 ± 0.008 | 0.00531 ± 0.0024 | 0.00285 ± 0.0028
UCCUGGAACAGCUUGCAAAGUAUUUAGUAA | 0.158 ± 0.022 | 0.00401 ± 0.0024 | 0.00293 ± 0.0022
UCCUGCUACACGAUGCAUAGUAUUUAGUUA | 0.241 ± 0.022 | 0.00624 ± 0.0023 | 0.00905 ± 0.0024
UCCUGGAUCAGCAUGCAUAGUAAUUAGUUA | 0.181 ± 0.025 | 0.00637 ± 0.0027 | 0.00437 ± 0.0016
UCCUGCAACAGCUUGCAUUGUAUUUAGUUA | 0.262 ± 0.018 | 0.0076 ± 0.0027 | 0.0331 ± 0.0081
UCCUGGAUGUGCUUGCAUAGUAUCUAGUUA | 0.135 ± 0.031 | 0.00366 ± 0.0031 | 0.00344 ± 0.0024
UCCUGCUACAGCUUGCAUAGUAUAAAGUUA | 0.198 ± 0.025 | 0.00349 ± 0.0022 | 0.00347 ± 0.0022
UCCUCCAACAGCUUGCAAAGUAUUUAGUUA | 0.155 ± 0.01 | 0.00656 ± 0.0019 | 0.0132 ± 0.0038
UCCUGGAACAGCUGCAUAGUAUUUAGUUA | 0.279 ± 0.021 | 0.0069 ± 0.0026 | 0.0362 ± 0.0095
UCCUGGAACAGCUUGGAAAGUAUUUAGUUA | 0.125 ± 0.0077 | 0.00969 ± 0.0023 | 0.0164 ± 0.0053
UCCUCCUACACCUUGCAUAGUAUUUAGUAA | 0.226 ± 0.037 | 0.0033 ± 0.0026 | 0.00625 ± 0.003
UCCUGGAUGUGCUUAGCAUAGUAUUUAGUUA | 0.124 ± 0.015 | 0.00625 ± 0.0028 | 0.00497 ± 0.0028
